Compound activity as filed in PubChem.
AMA1-RON2 inh: qHTS for Inhibitors of AMA1-RON; Towards Development of Antimalarial Drug Lead: Primary Screen | Plasmodium falciparum AMA1 (3D7) - RON2 peptide interaction | AlphaScreen AMA1-biotinylated RON2 peptide binding | Potency, µM (doses to about 58.2 µM), for the others: at the top dose activity change, negative = inhibition, actives largely listed as inhibitors | 360,000 compounds, 0.2% hits | AID 720542, 2013;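 further: 0% = vehicle wells and -100% = peptide control; nearly all actives have a fitted effect of over 45% in size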
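AMA1 (3D7) with his tag at 25 nM final met compounds first, then biotinylated RON2 peptide at 25 nM; detection used donor plus acceptor beads, 10 µg/mL apiece, read by AlphaScreen after 30 min at room temperature.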
AmpC inh detg: qHTS Inhibitors of AmpC Beta-Lactamase (assay with detergent). P00811. AmpC hydrolysis of nitrocefin, absorbance 480 nm, 0.01% Triton. Potency, µM (highest dose often 114 µM), for inactives: at the highest dose activity change, negative = inhibition, most hits filed as inhibitors. 370,000 compounds, 0.041% hits;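 further: 0% = no-compound wells and -100% = no-enzyme wells; nearly all actives have a fitted effect of over 25% in size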
Target sequence (P00811 whole entry, looked up): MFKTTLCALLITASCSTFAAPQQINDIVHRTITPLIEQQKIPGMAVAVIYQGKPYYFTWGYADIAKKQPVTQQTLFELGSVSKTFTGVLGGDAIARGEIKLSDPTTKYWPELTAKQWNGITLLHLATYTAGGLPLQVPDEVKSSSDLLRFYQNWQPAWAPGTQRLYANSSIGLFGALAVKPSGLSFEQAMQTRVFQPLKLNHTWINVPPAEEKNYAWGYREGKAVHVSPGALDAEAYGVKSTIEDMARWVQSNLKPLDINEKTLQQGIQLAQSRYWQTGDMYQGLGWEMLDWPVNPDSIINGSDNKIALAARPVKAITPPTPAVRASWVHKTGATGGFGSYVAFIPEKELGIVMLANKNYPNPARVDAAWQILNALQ
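20 mM phosphate pH 7.0 + 0.01% (detergent screen) or 0.0001% Triton X-100; 5.3 nM AmpC reagent; cpd preinc 15 min RT; nitrocefin (800 uM stock) to start; A480 q20 s × 4 min; Activity was normalised to no-enzyme and no-compound control wells.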
MARV entry inh: qHTS for inhibitors of binding or entry into cells for Marburg Virus; Marburg virus pseudotyped entry inhibition, cell reporter; Potency, µM (top dose mostly 37.8 µM), for inactives: at the top dose activity change, negative = inhibition, most hits filed as inhibitors; 300,000 compounds, 1.8% hits; AID 540276, 2011; calls by dose curve; tested in HEK293 cells
AmpC inh no detg: qHTS Inhibitors of AmpC Beta-Lactamase (assay without detergent) | AmpC nitrocefin hydrolysis, absorbance 480 nm, 0.0001% Triton | Potency, µM (titrated, usually from 57.1 µM), for the others: top-dose activity change, negative = inhibition, most hits filed as inhibitors | 330,000 compounds, 0.52% hits;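 further: plate controls were no compound for no effect and no enzyme for full effect; nearly all actives have a fitted effect of over 20% in size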
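20 mM phosphate pH 7.0 + 0.01% (detergent screen) or 0.0001% Triton X-100; 5.3 nM AmpC reagent; cpd preinc 15 min RT; nitrocefin (800 uM stock) to start; A480 q20 s × 4 min; Activity was normalised to no-enzyme and no-compound control wells.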
LASV entry inh: qHTS for Inhibitors of binding or entry into cells for Lassa Virus; AID 540256, 2011; Potency, µM (highest dose often 37.9 µM), inactives show at the top dose activity change, negative = inhibition, usual class: inhibitors; Lassa virus pseudotype entry inhibition, cell reporter; 300,000 compounds, 1.2% hits; calls by dose curve; tested in HEK293 cells; further: nearly all actives have a fitted effect of over 50% in size
* = called active by the depositor; ? = inconclusive; / = no result shown; [ ] = dose if it differs, or a comment. The list is not random: actives were taken first. Their share in the collection is about 2.3%. Unless noted, the call rests on the fitted dose curve; in most records, active means well fitted curve in the direction sought with a large enough effect; inconclusive means small, poorly fitted or top-dose-only effect, or another doubt; inactive means no such curve, though single readings can be large; an effect the other way counts as inactive or inconclusive. Unless noted, on the % scale 0 is the no-effect control and ±100 the full control effect; potency means the concentration at half of the fitted maximal effect.

SMILES | AMA1-RON2 inh | AmpC inh detg | MARV entry inh | AmpC inh no detg | LASV entry inh
COc1ccc(N/C(=N/c2nc(C)cc(C)n2)NC(=O)C(C)C)cc1OC | / | / | 8% | / | /
CN(C1CCCCC1)S(=O)(=O)c1ccc(F)c(C(=O)Nc2ccc(C(F)(F)F)cc2)c1 | / | 10% | / | / | 9%[46.1 µM]
CCOC(=O)c1c(/N=C/N(C)C)sc(/C=N/Nc2ccccc2)c1-c1ccccc1 | 3% | -11% | 18µM* | 16µM* | -4%
COC(=O)C[N+](C)(C)CC#Cc1ccccc1 | -8% | 4% | 2% | -18% | 5.2µM*
CCCCC(=O)NCCNc1nc2c(c(=O)n(C)c(=O)n2C)n1Cc1ccc(F)cc1 | 4% | 2% | ? | 4% | 9.2µM*
CSc1nc(N(CCO)CCO)c2sc3nc(-c4ccco4)c4c(c3c2n1)CCC4 | 11µM* | 2% | ? | 153% | -4%
CC1(C)Cc2c(ccc3ccccc23)/C(=C/C(=O)N2CCCCC2)N1 | ? | 6% | 11µM* | 79% | -9%
O=C(Cn1cc2c(n1)CCCCC2)N1CCc2ccccc2C1 | 6% | ? | / | 0.56µM* | /
Cc1ccc(O)c(C(=O)CC(=O)c2ccc(Cl)cc2)c1 | 68% | -26% | / | -45% | /
O=C(Nc1sc2c(c1C(=O)NCc1ccco1)CCCC2)c1cc(=O)c2ccccc2o1 | / | -1% | 24%[46.1 µM] | / | 23%[46.1 µM]
COc1ccc(C(=O)/C=C/c2cc(OC)c(O)c(OC)c2)c(F)c1 | 4%[11.6 µM] | 13% | ? | -38% | 13µM*
Cc1ccc(S(=O)(=O)NCCSc2nnnn2-c2cc(C)ccc2C)cc1 | -7% | ? | ? | -25% | 8.9µM*
Cc1ccc(NC(=O)Nc2cccc(F)c2)nc1 | 4% | -13% | / | -17% | /
COc1cc2c(cc1OC)C(=Cc1ccc(N(C)C)cc1)C=C2 | 8.9µM* | / | 20%[46.1 µM] | / | -2%[46.1 µM]
COc1ccc(CN2c3c(Br)cccc3C(=O)CS2(=O)=O)cc1 | -4% | / | / | 13µM* | /
COc1cccc(CC(=O)N2CCc3nc(-c4ccccc4)c4c(c3C2)CO[C@@H](C)C4)c1 | / | / | -3%[14.2 µM] | / | /
CN(C)CCCN(C(=O)c1ccc2c(c1)CCCC2)c1nc2ccc(F)cc2s1 | ? | -4% | ? | 137% | 16µM*
CCN(CC)S(=O)(=O)c1ccc(C(C)NC(=O)Cc2c[nH]c3ccccc23)cc1 (stereo not given) | -9% | -5% | -19% | -20% | 2.6µM*
COc1cc(/C=C/C(=O)c2c(O)cc(C)oc2=O)cc(OC)c1O | -4% | -9% | -20% | 0% | 0%
CC(=O)c1ccc(C(=O)Nc2nnc(-c3ccc(Cl)cc3)o2)cc1 | 57% | -4% | / | -49% | /
COc1cccc(-c2csc(N3CCN(C(=O)Nc4ccc(Cl)cc4)CC3)n2)c1 | -5% | 7% | / | -15% | /
CCOC(=O)C1(CCOc2ccccc2)CCN(Cc2ccc(O)c(OCC)c2)CC1 | -7% | -13% | 11µM* | 34% | ?
ON=Cc1ccnc2ccccc12 | 12% | / | / | / | /
COCCOC(=O)C1=C(C)NC(C)=C(C(=O)OC/C=C/c2ccccc2)C1c1cccc([N+](=O)[O-])c1 (stereo not given) | / | / | ? | / | 8.2µM*
O=C(CCn1c(=O)c2ccccc2n(CC(=O)Nc2ccc(F)cc2)c1=O)NCCc1ccccc1 | / | 13% | -1%[46.1 µM] | / | -2%[46.1 µM]
SMILES | AMA1-RON2 inh | AmpC inh detg | MARV entry inh | AmpC inh no detg | LASV entry inh
CCCOc1ccccc1-n1sc2c(c1=S)-c1cc(OC)cc3c1N(C(=O)C3=O)C2(C)C | 2.8µM* | -11% | ? | -15% | ?
COCCNC(=O)C(=O)Nc1ccc2c(c1)N(S(=O)(=O)c1cccs1)CCC2 | 4% | -9% | ? | 66% | 1.8µM*
CCOC(=O)c1cccc(NC(=O)c2oc3c(c2C)-c2nn(CC)cc2CC3)c1 | / | 9% | / | / | -9%[46.1 µM]
O=[N+]([O-])c1ccc(-c2cnc(SCc3ccccc3Cl)[nH]2)cc1 | -17% | -2% | -13% | -36% | -4%
CCN(CC)S(=O)(=O)c1cccc(NC(=O)c2ccc(-n3nc(C)cc3C)cc2)c1 | 10% | -10% | 16µM* | 7% | ?
CNc1ccc(C2(O)C(=O)c3ccccc3C2=O)cc1 | 5% | 3% | 5% | -14% | 2%[46.1 µM]
Cc1ccc(C(OCCN(C)C)c2cccc(C(F)(F)F)c2)cc1 (stereo not given) | -17% | -3% | 21µM* | 75% | ?
Cc1cc(S(=O)(=O)c2ccc([N+](=O)[O-])cn2)ccc1Br | -15% | / | 10µM* | / | ?
COc1cccc(NC(=O)N(Cc2c[nH]c3ccccc23)C2CCCCC2)c1 | / | 4% | ? | / | -16%[46.1 µM]
O=[N+]([O-])c1ccc(-c2cnc(SC(c3ccccc3)c3ccccc3)[nH]2)cc1 | ? | 5% | ? | -22% | 3.5µM*
COc1ccc(CCNc2nc3c(c(=O)n(C)c(=O)n3C)n2Cc2ccc(F)cc2)cc1OC | / | 20% | 6.3µM* | / | ?
CC1CCC(C(C)C)C(OC(=O)Cn2c(-c3ccccc3)[n+](C)c3ccccc32)C1 (stereo not given) | 6% | -2% | 5.8µM* | 113% | 7.1µM*
CCN(C(=O)Cn1ncc2c(=O)oc3ccc(C)cc3c21)c1cc(OC)ccc1OC | / | 4% | 2%[46.1 µM] | / | 6%[46.1 µM]
CCOc1cc(/C=N/NC(=O)c2ccc(-c3csc(Nc4ccc(C)cc4)n3)cc2)ccc1OCC(=O)O | 0% | -2% | ? | 1.4µM* | -3%[46.1 µM]
Cc1ccccc1NC(=O)c1sc2nc(N3CCOCC3)c3c(c2c1N)CC(C)(C)OC3 | / | -6% | 24%[46.1 µM] | / | -4%[46.1 µM]
Cc1ccn2c(C(=O)c3ccc(Cl)cc3)cnc2c1 | -5% | -9% | ? | -2% | 18µM*
Cc1ccn2c(=O)c(C(=O)NCCc3ccc(S(N)(=O)=O)cc3)c(O)nc2c1 | / | -2% | ? | / | /
CC1=C(C(=O)c2ccccc2)C(c2ccc(OC(F)F)cc2)NC(=S)N1 (stereo not given) | 42% | -8% | 4µM* | -40% | ?
CC(C)=CCCC(C)=CCON=C1C[C@@H](O)[C@@H](O)[C@@H]2[C@H]3C(=O)N(Cc4ccc5c(c4)OCO5)C(=O)[C@@H]3CC[C@H]12 | / | / | -17%[14.2 µM] | / | ?
Cc1ccc(-n2cccn2)c(CN2CCCC(C(=O)c3ccc4c(c3)OCO4)C2)c1 (stereo not given) | -5% | 0% | 10µM* | 37% | ?
O=C(c1ccccc1)N1CCN(c2ncnc3c2cnn3-c2ccccc2)CC1 | 0% | -12% | ? | 2% | 2%
CCN1C(=O)[C@@H]2[C@H]3[C@H](O)[C@H](O)CC(=NOC[C@@H](C)[C@H](OCc4ccccc4)C(C)C)[C@@H]3CC[C@H]2C1=O | / | / | 1%[14.2 µM] | / | 13%[14.3 µM]
CCC(=O)Nc1ccc(C(=O)OCc2ccccc2)cc1 | 5% | 1% | ? | -15% | 16%[46.1 µM]
CCc1ccc(NS(=O)(=O)c2ccc(-c3cc(C)no3)cc2)cc1 | / | 2% | / | / | 0%[46.1 µM]
COc1cccc(/C=N/NC(=O)CSCC(=O)Nc2ccccc2)c1O | 48% | 1% | 21µM* | -34% | ?
COc1ccc(OC)c([C@@H]2C(C#N)=C(N)Oc3cc(C)n(Cc4ccccn4)c(=O)c32)c1 | / | / | -1% | / | /
